Experimental data published in PubChem BioAssay AID485275 (NMMLSC, 2010).
Hit rate of the full screen: of about 330,000 compounds, about 1,400 (0.42%) were called active.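 The calls were made as follows: active = plate passing quality check with inhibition over a set limit, or well fluorescence over plate mean plus 4 SD; inactive = the rest.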 Shown is part of a subset that was picked to be rich in actives.

Test: antifungal drug efflux pump blockers, triplex strains – S. cerevisiae, Nile Red, multiplex, primary screen (AID 485275);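 also: Nile Red retained in pooled yeast measured as flow cytometry median fluorescence; 0% = buffer negative control and 100% = Enniatin B positive control; higher means more Nile Red kept so more efflux inhibition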
Conditions: S. cerevisiae Candida pump triplex, at 10 µM, hits give high values

inhibition, active:
CCCc1nnc(SCC(=O)Nc2ccc(C(=O)OCC)cc2)o1 2.83%
O=C(OCc1ccc(-c2ccccc2)cc1)c1cccc(O)c1 20.2%
CN1CCN(S(=O)(=O)c2ccc(NC(=S)NC(=O)C3CC3)cc2)CC1 10.2%
O=C(CNC(=O)c1ccc(-c2ccccc2)cc1)OCc1ccc(Cl)cc1 17.2%
CC(/C=N/NC(=O)c1cc(-c2ccc3ccccc3c2)n[nH]1)=C\c1ccco1 0.5%
CCOC(=O)CNC(=O)CSc1nnnn1-c1cc(C)ccc1C 0.92%
CCNc1c(NS(=O)(=O)c2ccc(C3CCCCC3)cc2)c(=O)oc2ccccc12 1.37%
CCCCOc1ccc(C(=O)NCC(=O)OCC(=O)c2c(N)n(C)c(=O)n(C)c2=O)cc1 0.65%

inhibition, inactive:
O=C(CNCc1ccc(F)cc1)Nc1ccccc1-c1ccccc1 -0.07%
Cc1nc2sc(C(c3ccco3)N3CCC4(CC3)OCCO4)c(O)n2n1 (stereo unspecified) -0.06%
CCOc1ccccc1C1CC(c2cccc(NS(C)(=O)=O)c2)=NN1C(=O)c1ccccc1 (stereo unspecified) -0.18%
O=C(COC(=O)COc1cc(Cl)c(Cl)cc1Cl)NC1CC1 0.12%
C=CC[n+]1c(-c2ccc(C)cc2)csc1NNC(=O)Nc1ccccc1 -0.18%
Cc1ccc(CS(=O)(=O)CCC(=O)NCc2ccc(F)cc2)cc1 0.01%
Cc1cc(C(=O)NC2CC(C)(C)Cc3c2cnn3-c2ccccc2)n[nH]1 (stereo unspecified) 0.03%
CN(C)c1nc2n(c(=O)n1)CCO2 0.06%
O=C(c1ccc(F)cc1)N1CCC(n2nnc3ccccc32)CC1 -0.14%
C=CCNC(=O)c1sc(SC)cc1-c1ccc(Cl)cc1 -0.08%
COc1cccc(N(CC(=O)NC2CCCC2)C(=O)Cn2nnc(-c3ccc(C)o3)n2)c1 -0.2%
NC(=O)C1CCN(CC(O)CSc2ccc(F)cc2)CC1 (stereo unspecified) -0.06%
COC(=O)/C(=C1\Oc2ccc(C(C)(C)C)cc2S1)C(F)(F)F -0.15%
CN1CCN(Cc2c(C(=O)N3CCc4ccccc4C3)nc3ccc(Cl)cn23)CC1 0.16%
O=S(=O)(NCC1OCCc2ccccc21)c1ccccc1 (stereo unspecified) -0.08%
CCOC(=O)c1c(NC(=S)Nc2ccccc2)sc2c1CCN(C)C2 -0.02%
CC(=O)Nc1ccc(S(=O)(=O)N2CCC(C(=O)NC3CC3)CC2)cc1 -0.06%
C/C(N)=C(/C#N)C(=O)COC(=O)c1cc(-c2ccccc2)nc2ccc(Br)cc12 0.06%
N#C/C(=C/c1ccc(N2CCCCC2)o1)C(=O)NCCc1c[nH]c2ccccc12 -0.28%
Cc1ccc2c(C)c(C(=O)N(C)Cc3ccncn3)oc2c1C 1.25%
COc1ccc(NC(=O)Cn2ncn3c(cc4ccccc43)c2=O)c(OC)c1OC 0.03%
O=C(COc1ccc(Cl)cc1)Nc1ccc2c(c1)OCO2 0.16%
O=C(Cc1ccc(Br)cc1)NCCN1CCOCC1 -0.17%
CC(C)(C)C1CCC(=NNC(=O)c2cc(-c3ccccc3)n[nH]2)CC1 (stereo unspecified) 0.31%
Cc1noc(C)c1COc1ccc2ccc(=O)oc2c1 0.13%
Cc1ccc(C)c(-n2nnnc2SCC(=O)c2c(N)n(C)c(=O)n(C)c2=O)c1 -0.07%
O=C(/C=C/c1ccc([N+](=O)[O-])cc1)NCCSCc1ccco1 0.15%
O=C(NCC(=O)N1CCN(c2ncc(C(F)(F)F)cc2Cl)CC1)c1ccc(Br)o1 -0.34%
CCOC(=O)CNC(=O)/C=C/c1c(Cl)cccc1Cl -1.16%
Cc1ccc(S(=O)(=O)N2CC(C)N(S(C)(=O)=O)C2)cc1 (stereo unspecified) -0.07%
COc1ccccc1-c1sc2ccccc2c1-c1ccc(Br)nc1 -0.34%
COC(C(=O)Nc1ccc(C(C)=O)cc1)c1ccccc1 (stereo unspecified) -0.08%
CC1CCCCC1NC(=O)c1cn(C)c2ccc(S(=O)(=O)N3CCOCC3)cc2c1=O (stereo unspecified) -0.14%
CCN(CC)CC(=O)Nc1nn(-c2ccccc2)nc1C(N)=O 0.02%
CCc1ccc(/C=N/NC(=O)c2ccc(OC3CCCC3)cc2)s1 -0.12%
CC(C)c1ccc(NC(=O)Cn2ncc3ccccc32)cc1 0.04%
O=C(NC1CCCC1)C(=O)c1c[nH]c2ccccc12 -0.55%
CCn1c(SC(C)C(=O)Nc2ccc(N3CCOCC3)cc2)nnc1-c1ccco1 (stereo unspecified) 0.21%
O=C(OCC(=O)c1c[nH]c2ccccc12)c1cccc(O)c1 0.55%
COc1ccc(C2(C)NC(=O)N(CC(=O)c3ccc4c(c3)OCO4)C2=O)cc1 (stereo unspecified) 0.11%
CC(C)N1CCC(N2CCN(Cc3cccnc3)CC2CCO)CC1 (stereo unspecified) 0.28%
COc1ccc(Cc2nc3ccc(C(=O)N4CCC(N(C)C)C4)cc3o2)cc1 (stereo unspecified) -0.47%
NC(=O)c1oc2ccccc2c1NC(=O)Cc1ccccc1 0.32%
